Where “and” joins values, the source holds several entries; their conditions need not be identical. Equal entries are not always repeated. About 390 (8.9%) of roughly 4,400 compounds showed an effect of 50% or more. Only a selection was taken, and strong results are over-represented in it overall.
Test system: Trypanosoma brucei
Assay: DNDI: Inhibition of Human African Trypanosomiasis, SBRI 427, in vitro at 2 ug.mL-1
Assay type: functional

Row | Structure (SMILES) | % inhibition
1 | CCN(Cc1coc(-c2ccccc2F)n1)c1ccc(C)cc1 | -32%
2 | CCC(C)(C)N/C(=N\O)c1ccc(C)nc1Oc1ccc(F)c(Cl)c1 | -27%
3 | COc1ccc(Oc2ncccc2/C(=N/O)NC2CCCCC2)cc1 | 98%
4 | CCOc1ccccc1CNCc1coc(-c2cccs2)n1 | -4%
5 | O/N=C(/c1ccc(Oc2cccc3c2CCCC3)nc1)N1CCCCC1 | 31%
6 | Cc1cccc(CNCc2coc(-c3cccc(C)c3)n2)c1 | -10%
7 | CCCCN(CCCC)CCCNCc1coc(-c2ccc(F)cc2)n1 | 1%
8 | Cc1ccc(/C(=N/O)NCCN2CCOCC2)c(Oc2cccc3ccccc23)n1 | -6%
9 | COc1ccccc1Oc1ncccc1/C(=N/O)Nc1ccccc1 | 62%
10 | O/N=C(\NCc1cccnc1)c1ccc(Oc2cc(Cl)ccc2Cl)nc1 | 8%
11 | Cc1cc(C)cc(Oc2ccc(/C(=N/O)NCC3CC3)cn2)c1 | 99%
12 | CCOc1ccc(-c2nc(CNC3C[C@@H]4C[C@H]([C@H]3C)C4(C)C)co2)cc1 (stereo not given in full) | 78%
13 | Cc1cc(C)cc(CN/C(=N\O)c2cccnc2Oc2ccc(C)c3c2CCC3)c1 | 69%
14 | CSc1ccc(Oc2nc(C)ccc2/C(=N/O)NC2CC(C)CC(C)(C)C2)cc1 (stereo not given) | 10%
15 | CSc1ccccc1Oc1ncccc1/C(=N/O)NCC1CC1 | 99%
16 | Cc1ccc(Oc2nc(C)ccc2/C(=N/O)N(C)c2ccccc2)c(C)c1 | 41%
17 | O/N=C(\NCC1CCCCC1)c1ccnc(Oc2cccc3c2CCCC3)c1 | 96%
18 | CC(=O)c1ccc(N2CCN(Cc3coc(-c4ccc(F)cc4)n3)CC2)cc1 | -5%
19 | COc1cc(C)ccc1Oc1nc(C)ccc1/C(=N/O)NCC1CCCO1 (stereo not given) | 15%
20 | Cc1cn(Cc2coc(-c3cccc4ccccc34)n2)cn1 | 1%
21 | CCC(C)(C)N/C(=N\O)c1ccc(Oc2ccc(F)cc2)nc1 | 27%
22 | Cc1ccc(/C(=N/O)NCC(C)C)c(Oc2cccc(F)c2)n1 | 79%
23 | CSCCN/C(=N\O)c1ccc(C)nc1Oc1ccc2ccccc2c1 | 7%
24 | CCOc1ccc(Oc2cc(/C(=N/O)N3Cc4ccccc4C3)ccn2)cc1 | 3%
25 | COc1ccc(OC)c(NCc2coc(-c3ccccc3C)n2)c1 | 8%
26 | CCC(CC)N/C(=N\O)c1cccnc1Oc1ccccc1F | 96%
27 | CCCN(CC1CC1)/C(=N\O)c1ccc(C)nc1Oc1cccc2cnccc12 | 23%

Row | Structure (SMILES) | % inhibition
28 | O/N=C(/c1ccc(Oc2cccc(F)c2)nc1)N1CCCCC1 | 5%
29 | CCCN(Cc1coc(-c2cccs2)n1)CC1CC1 | 0%
30 | COCCN/C(=N\O)c1ccnc(Oc2cccc(C(C)C)c2)c1 | 4%
31 | CCOc1ccccc1-c1nc(CNC2C[C@H]3CC[C@@H]2C3)co1 (stereo not given in full) | 28%
32 | Cc1cc(Oc2ccc(/C(=N/O)NCc3cc(F)ccc3F)cn2)cc(C(C)C)c1 | -14%
33 | O/N=C(\NCc1ccccn1)c1cccnc1Oc1cc(Cl)ccc1Cl | 0%
34 | COc1cc(C)ccc1Oc1nc(C)ccc1/C(=N/O)NCC(C)C | 100%
35 | CC1CCCC(C)N1/C(=N\O)c1ccnc(Oc2ccc(F)c(Cl)c2)c1 (stereo not given) | 9%
36 | c1csc(-c2nc(CNCCN3CCOCC3)co2)c1 | -8%
37 | CC(C)c1nccn1Cc1coc(-c2ccc(C(F)(F)F)cc2)n1 | -2%
38 | O/N=C(/c1cccnc1Oc1ccc(F)cc1Cl)N1CCCc2ccccc21 | 100%
39 | Cc1ccc([C@@H](C)NCc2coc(-c3ccc(O)cc3)n2)cc1 | 46%
40 | CCOc1ccccc1-c1nc(CN(C)C(C)c2ccccc2)co1 (stereo not given) | 8% and 1%
41 | Brc1ccccc1-c1nc(CNC2CCc3ccccc32)co1 (stereo not given) | 7%
42 | COc1ccccc1Oc1ncccc1/C(=N/O)NCc1c(F)cccc1F | 28%
43 | CCCCN(Cc1coc(-c2ccccc2Cl)n1)c1ccccc1 | 10%
44 | Cc1ccc(Oc2ncccc2/C(N)=N/O)cc1 | 21%
45 | CSc1ccc(Oc2nc(C)ccc2/C(=N/O)NC2CCCC2)cc1C | 88%
46 | COc1ccc(CNCc2coc(-c3ccccc3C)n2)c(OC)c1 | 5%
47 | CC1CC(N/C(=N\O)c2cccnc2OCC(C)(C)C)CC(C)(C)C1 (stereo not given) | 44%
48 | Cc1ccccc1CN/C(=N\O)c1cccnc1Oc1cccc(C)c1C | 85%
49 | COc1ccc(Oc2ncccc2/C(=N/O)n2ccnc2C)cc1 | -2%
50 | C[C@H]1C(NCc2coc(-c3cccc4ccccc34)n2)C[C@@H]2C[C@H]1C2(C)C (stereo not given in full) | 85%
51 | Cc1ccc(/C(=N/O)N(C)c2ccccc2)c(OCc2ccccc2F)n1 | -4%
52 | CSc1ccccc1Oc1ncccc1/C(=N/O)NCc1cccs1 | 28%
53 | Cc1ccc(/C(=N/O)NC2CCCCC2)c(Oc2cccc(C(C)C)c2)n1 | 22%
54 | Cc1ccc(C)c(N2CCN(Cc3coc(-c4ccc(F)cc4)n3)CC2)c1 | -12%

Row | Structure (SMILES) | % inhibition
55 | CCN(/C(=N\O)c1ccc(C)nc1Oc1cccc(C(C)C)c1)C(C)C | -4%
56 | Cc1ccc(C)c(N2CCN(Cc3coc(-c4ccc(OC(F)(F)F)cc4)n3)CC2)c1 | 33%
57 | Cc1ccccc1CN/C(=N\O)c1cccnc1Oc1ccc(C(C)C)cc1 | 99%
58 | CCOc1cccc(-c2nc(CN3CCN(c4ccccc4)CC3)co2)c1 | 17%
59 | COCCN/C(=N\O)c1cccnc1Oc1cccc(C(F)(F)F)c1 | 1%
60 | CCCN/C(=N\O)c1ccc(C)nc1Oc1ccc(SC)c(C)c1 | 11%
61 | N/C(=N\O)c1cccnc1Oc1ccc(F)c(Cl)c1 | 10%
62 | Cc1cccc(Oc2ccc(/C(=N/O)N(C)C3CCCCC3)cn2)c1 | 4%
63 | CC(C)(C)COc1ncccc1/C(=N/O)N1CCCc2ccccc21 | 100%
64 | CCCN(CC1CC1)/C(=N\O)c1cccnc1Oc1ccccc1OC | 24%
65 | CC(NCc1coc(-c2cccc(F)c2)n1)C(C)(C)C (stereo not given) | 8%
66 | COc1ccc(Oc2nc(C)ccc2/C(=N/O)N2CCCCC2)cc1 | 28%
67 | CN(/C(=N\O)c1ccc(Oc2ccc3oc4ccccc4c3c2)nc1)C1CCCCC1 | 22%
68 | CCc1ccc(Oc2ccc(/C(=N/O)NC3CCCC3)cn2)cc1 | 78%
69 | Clc1ccccc1-c1nc(CNC2CCN(Cc3ccccc3)CC2)co1 | 20%
70 | CC(C)(C)COc1ncccc1/C(=N/O)n1ccnc1 | 30%
71 | CSc1ccc(Oc2nc(C)ccc2/C(=N/O)NCC(C)C)cc1C | -14%
72 | CC1CCCCC1NCc1coc(-c2ccccc2Br)n1 (stereo not given) | 11%
73 | COc1cccc(CN/C(=N\O)c2ccc(Oc3ccc4oc5ccccc5c4c3)nc2)c1 | 16%
74 | NCCc1cn(Cc2coc(-c3cccc4ccccc34)n2)cn1 | 73%
75 | Cc1ccc(Oc2nc(C)ccc2/C(=N/O)NCC(C)(C)C)c(C)c1 | 11%
76 | O/N=C(\NCc1ccco1)c1cccnc1OCc1ccccc1 | 17%
77 | CN(Cc1coc(-c2ccc(Br)cc2)n1)CC1OCCO1 | 11%
78 | O/N=C(\NCc1ccccc1)c1ccnc(Oc2ccc(F)c(Cl)c2)c1 | 24%
79 | CCC1CCCCN1Cc1coc(-c2ccccc2Cl)n1 (stereo not given) | -10%
80 | CCCCN(CCC#N)Cc1coc(-c2ccc(O)cc2)n1 | -26%
81 | CC(=O)c1ccc(N/C(=N\O)c2cccnc2Oc2ccccc2OCc2ccccc2)cc1 | -2%

Row | Structure (SMILES) | % inhibition
82 | O/N=C(\NCc1cc(F)ccc1F)c1cccnc1Oc1ccc(F)cc1 | -3%
83 | CCc1ccc(Oc2ccc(/C(=N/O)NC(CC)CC)cn2)cc1 | 7%
84 | COc1cccc(CN/C(=N\O)c2ccnc(Oc3cccc4cccnc34)c2)c1 | 35%
85 | Cc1ccc(/C(=N/O)N(C)Cc2ccco2)c(Oc2cccnc2)n1 | 13%
86 | CSc1ccc(Oc2nc(C)ccc2/C(=N/O)N2CCCc3ccccc32)cc1C | 10%
87 | Cc1cn(Cc2coc(-c3ccc(C(F)(F)F)cc3)n2)c(C)n1 | 2%
88 | CCOc1ccccc1-c1nc(CNCCCn2ccnc2)co1 | 32%
89 | COCCN/C(=N\O)c1cccnc1Oc1ccc(OC)cc1 | 8%
90 | COCC(C)N/C(=N\O)c1ccnc(Oc2cccc(C(C)C)c2)c1 (stereo not given) | 71%
91 | CC(C)(C)COc1ncccc1/C(=N/O)NCCN1CCOCC1 | 6%
92 | CSc1ccc(Oc2cc(/C(=N/O)N3CC(C)CC(C)C3)ccn2)cc1 (stereo not given) | 18%
93 | O/N=C(\NCc1ccncc1)c1cccnc1Oc1ccc2oc3ccccc3c2c1 | 10%
94 | Cc1ccc(Oc2nc(C)ccc2/C(=N/O)N2CCCCC2)c(C)c1 | 0%
95 | c1ccc(CN2CCC(NCc3coc(-c4cccc5ccccc45)n3)CC2)cc1 | 66%
96 | O/N=C(\NCc1c(F)cccc1F)c1cccnc1Oc1ccccc1 | 98%
97 | CN(C)CCCNCc1coc(-c2ccc(F)cc2)n1 | 73%
98 | FC(F)(F)c1ccc(-c2nc(Cn3ccnc3-c3ccccc3)co2)cc1 | -8%
99 | Cc1nccn1/C(=N\O)c1ccnc(Oc2ccc(Cl)cc2)c1 | 5%
100 | CCOC(=O)C1CCCN(Cc2coc(-c3cc(OC)c(OC)c(OC)c3)n2)C1 (stereo not given) | -16%
101 | CCCCN(CC)Cc1coc(-c2cccc(OC)c2)n1 | -18%
102 | CCCCN(CCC#N)Cc1coc(-c2ccc(C(C)(C)C)cc2)n1 | 3%
103 | Cc1ccc(/C(=N/O)NCCN2CCCC2)c(OCc2cccc(F)c2)n1 | -12%
104 | CC(C)C(C)NCc1coc(-c2ccc(C(C)(C)C)cc2)n1 (stereo not given) | 72%
105 | Cc1ccc(Oc2nc(C)ccc2/C(=N/O)N2CCN(C)CC2)cc1 | 19%

Source: ChEMBL document CHEMBL1857833, “Screening and optimization of specific chemical series against human African Trypanosomiasis (HAT)”
